Assay outcomes: PubChem, National Center for Advancing Translational Sciences (NCATS)
Compounds with a hit are over-represented: about 18% of the library has one in this group of screens.
TDP1 block: blocks human tyrosyl-DNA phosphodiesterase 1; recombinant TDP1, AlphaScreen DNA substrate cleavage; Q9NUW8; AID 485290; actives 0.28% (n = 350,000); Potency, µM (doses to about 130 µM), for inactives: top-dose activity change, negative = inhibition, actives largely listed as inhibitors; also: nearly all actives have a fitted effect of over 40% in size
Target sequence (Q9NUW8 whole entry, looked up): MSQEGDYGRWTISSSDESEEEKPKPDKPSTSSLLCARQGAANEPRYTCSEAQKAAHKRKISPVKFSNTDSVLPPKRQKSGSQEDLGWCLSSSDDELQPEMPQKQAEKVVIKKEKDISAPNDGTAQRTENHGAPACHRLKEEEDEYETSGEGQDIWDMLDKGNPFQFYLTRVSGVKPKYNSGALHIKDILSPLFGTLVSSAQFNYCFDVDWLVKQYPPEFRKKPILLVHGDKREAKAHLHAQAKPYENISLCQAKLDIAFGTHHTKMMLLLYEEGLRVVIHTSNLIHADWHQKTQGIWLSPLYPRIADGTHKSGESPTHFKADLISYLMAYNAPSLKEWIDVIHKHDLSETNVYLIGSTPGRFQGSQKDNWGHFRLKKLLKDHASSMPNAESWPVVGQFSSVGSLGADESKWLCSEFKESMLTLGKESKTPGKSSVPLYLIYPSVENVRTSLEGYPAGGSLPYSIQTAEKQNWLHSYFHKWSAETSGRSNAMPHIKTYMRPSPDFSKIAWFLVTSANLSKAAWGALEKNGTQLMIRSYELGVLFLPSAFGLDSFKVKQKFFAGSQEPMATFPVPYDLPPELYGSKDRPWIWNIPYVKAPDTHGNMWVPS
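Enzyme-compound mixtures sat 15 min at room temperature, followed by a 5 min reaction with 15 nM final substrate and 10 min with AlphaScreen beads. Recombinant human Tdp1 was used at 1 nM final.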
TDP1 cell noCPT: qHTS for Inhibitors of human tyrosyl-DNA phosphodiesterase 1 (TDP1): qHTS in cells in absence of CPT; actives 15% (n = 420,000); Potency, µM (highest dose often 46.2 µM), for inactives: at the top dose activity change, negative = growth inhibition, usual class: inhibitors; DT40 Tdp1-/- hTDP1 cells, no CPT, ATP luminescence, 48 h; also: nearly all actives have a fitted effect of over 55% in size
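A cellular qHTS used chicken DT40 cells lacking endogenous Tdp1 but carrying stably transfected human TDP1. Compounds were applied without camptothecin, and cell growth kinetics were judged by ATP-dependent luminescence after ≥48 hr.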
VDR inhibitor: blocks the human vitamin D receptor; P11473; VDR-SRC2-3 peptide fluorescence polarization, 2 h; Potency, µM, without a hit: max response, negative = inhibition, actives largely listed as inhibitors; actives 0.93% (n = 400,000); AID 504847
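Signal is fluorescence polarization, reporting how far test compounds block the interaction of VDR with the SRC2-3 coregulator peptide after a 2 h room-temperature incubation.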
PLK1 PBD block: PLK1 (human) polo-box domain binding inhibition. Plk1 PBD binding of FITC phosphopeptide, fluorescence polarization. Potency, µM, for inactives: max response, negative = inhibition, hits mostly inhibitors. actives 2.8% (n = 360,000). AID 720504; also: series mostly up to about 57 µM; nearly all actives have a fitted effect of over 65% in size
GCN5L2 inh: blocks human GCN5L2 histone acetyltransferase; Q92830; GCN5L2 HAT assay, ThioGlo1 CoA-SH fluorescence; Potency, µM (titrated, usually from 58.9 µM), for the others: top-dose activity change, negative = inhibition, hits mostly inhibitors; actives 0.21% (n = 390,000)
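qHTS, 1536-well. 20nM enzyme, pH 7.5 HEPES/EDTA/Tween-20 buffer; 15 min compound preinc., RT. Start: 75uM H3(1-25), 70uM AcCoA, 50uM ThioGlo1. Read Ex340/Em540 at t=0 (autofluorescence flag) and t=20 min.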
TDP1 cell CPT: growth inhibition of DT40 Tdp1-/-;hTDP1 cells with camptothecin (screen for TDP1 inhibitors); chicken DT40 Tdp1-/-;hTDP1 cells + 20 nM CPT, ATP luminescence, 48 h; Potency, µM (doses to about 46.2 µM), inactives show at the top dose activity change, negative = growth inhibition, actives largely listed as inhibitors; actives 12% (n = 420,000); AID 686979; also: nearly all actives have a fitted effect of over 55% in size
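Chicken DT40 Tdp1-/- cells complemented with human TDP1, 400 cells/well, exposed to compounds plus 20 nM camptothecin for at least 48 h at 37 C; viability read as ATP content by CellTiter-Glo luminescence.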
* = called active by the depositor; u = inconclusive; x = no result shown; [ ] = remark or other dose. Calls follow the shape of the dose curve; as a rule, active = well fitted curve in the direction sought with a large enough effect; inconclusive = small, poorly fitted or top-dose-only effect, or another doubt; inactive = no such curve, though single readings can be large; an effect the other way counts as inactive or inconclusive. % is scaled to controls: 0 for no effect and ±100 for the full control effect; potency is read from the fitted curve at half-maximal effect.

SMILES	TDP1 block	TDP1 cell noCPT	VDR inhibitor	PLK1 PBD block	GCN5L2 inh	TDP1 cell CPT
Cc1c(Cl)cccc1-n1ncc(C(=O)NC2CCCC2)c1C1CCN(C(=O)OC(C)(C)C)CC1	3.2%	20.6µM*	4.4%	x	17.0%	u
CC1(C)NC(=O)N(c2ccc([N+](=O)[O-])c(C(F)(F)F)c2)C1=O	-4.7%[56.1 µM]	4.61µM*	6.5%	3.9%	-4.6%	18.8µM*
Nc1c(C(=O)NCCN2CCOCC2)c2nc3ccccc3nc2n1-c1ccccc1	2.9%	16.4µM*	-5.2%	-0.8%	u	u
N#Cc1nc(Nc2ccccc2)nc(NC2CCCCC2)n1	6.8%	x	x	x	x	x
Cc1cccc(N2C(=O)CC(Sc3nnc(C)s3)C2=O)c1 (stereo not given)	1.7%	6.51µM*	-18.0%	29.9µM*	-2.9%	5.17µM*
O=C1C=C(c2ccccc2)C(c2ccccc2)C1 (stereo not given)	x	-9.6%	10.6%	0.5%	x	2.3%
Cc1ccc(NC(=O)Cn2c(=O)ccc3cc(S(=O)(=O)N4CCCC4)ccc32)cc1C	4.4%	-1.7%	6.1%	x	2.1%	-10.2%
O=C(Nc1ccc(S(=O)(=O)N2CCOCC2)cc1)c1cc(S(=O)(=O)N2CCOCC2)ccc1Cl	3.3%	u	4.3%	-2.2%	-7.4%	18.4µM*
COC(=O)[C@@H](Cc1c[nH]c2ccccc12)NC(=O)CCC(=O)c1ccc(F)cc1	x	19.8%	-13.4%	-14.9%	-6.2%	-9.0%
CCOC(=O)C1(C)CCCN1C(=O)c1ccc(F)c(Cl)c1 (stereo not given)	x	u	x	-0.8%	x	u
Cc1cccc(OCC(=O)NCc2ccc3c(c2)CCN3C(=O)c2ccccc2)c1	1.5%	23.1µM*	3.6%	x	-23.3%	u
COc1cc([N+](=O)[O-])cc(/C=N/NC(=O)c2ccc(NC(=O)c3ccc(C)cc3)cc2)c1O	-5.4%	4.11µM*	-9.5%	-9.5%	-0.4%	2.91µM*
Cc1c(Cc2ccccc2)sc(NC(=O)/C=C/c2cccc3ccccc23)c1C(N)=O	0.0%	3.26µM*	u	7.52µM*	20.4%	3.66µM*
CCCCC(Sc1nc2cc3c(cc2c(=O)n1CCCC(=O)NCc1ccc(OC)cc1)OCO3)C(=O)OCC (stereo not given)	4.4%	4.61µM*	14.2%	x	0.2%	4.61µM*
COc1ccc2cc(/C(C)=N/NC(=O)c3cc(C)oc3C)ccc2c1	x	u	x	-10.8%	x	u
CC(=O)Nc1ccc(SCC(=O)c2c(N)n(Cc3ccccc3)c(=O)n(C)c2=O)cc1	0.0%	8.2µM*	6.8%	u	-4.5%	u
Cc1ccc(N2CCN(c3ncnc4onc(-c5ccc(F)cc5)c34)CC2)c(C)c1	-1.1%	-2.1%	-0.5%	x	-6.4%	0.0%
CN1CCN(S(=O)(=O)c2cccc(C(=O)Oc3ccc(C(C)(C)C)cc3)c2)CC1	-0.1%	u	-7.5%	-8.9%	-7.1%	u
COc1ccc(-c2nc3ccc(Br)cn3c2Cc2cccc(Cl)c2)cc1OC	x	20.6µM*	x	8.6%	x	u
CC(=O)N1c2ccc(S(=O)(=O)NCC3CCC(C(=O)Nc4cccc(F)c4)CC3)cc2CC1C (stereo not given)	2.6%	11.6µM*	-2.1%	x	-8.8%	3.26µM*
O=C(Nc1ccc(/C=C/c2ccc(NC(=O)c3cc(S(=O)(=O)O)c4cccnc4c3O)cc2S(=O)(=O)O)c(S(=O)(=O)O)c1)c1cc(S(=O)(=O)O)c2cccnc2c1O	x	-21.8%	x	x	x	-22.6%
O=C(CCNC(=O)c1ccc(Br)cc1)NNC(=O)c1ccccc1O	-2.4%	23.1µM*	u	-5.9%	-10.2%	u
Cc1ccc(-c2nc3ccccc3o2)cc1NC(=O)c1cccc2c(Cl)cccc12	4.5%	-23.4%	-16.6%	x	2.4%	u
Cc1cccc(C(=O)OCC(=O)NC23CC4CC(CC(C4)C2)C3)c1O	-4.7%	18.4µM*	-16.2%	-6.8%	-2.8%	9.2µM*
Cc1ccc(S(=O)(=O)c2ccsc2NC(=O)c2ccccc2)cc1	x	u	1.1%	4.9%	x	-26.1%
SMILES	TDP1 block	TDP1 cell noCPT	VDR inhibitor	PLK1 PBD block	GCN5L2 inh	TDP1 cell CPT
CC(=O)c1ccc(NC(=S)Nc2cccc3cnccc23)cc1	5.0%	u	u	29.9µM*	-12.1%	-10.2%
COc1cc(NC2CCCCC2O)c2nc(-c3ccc(Cl)cc3)ccc2c1 (stereo not given)	-1.4%	u	-20.6%	-27.6%	4.4%	20.6µM*
COc1ccccc1NC(=O)COC(=O)C1=NN(c2ccccc2)C(=O)CC1	0.0%	10.6%	6.0%	6.9%	-2.5%	4.9%
Cc1ccc(S(=O)(=O)N2CCC3(CC2)OCCN3S(=O)(=O)c2c(C)cc(C)cc2C)cc1	-5.4%	16.4µM*	-0.5%	-2.3%	-2.7%	25.9µM*
COc1ccc2cc3cc(C(=O)NCCCN4CCC(C)CC4)oc3nc2c1	-1.3%	2.59µM*	-22.6%	-9.8%	-13.6%	u
COc1ccccc1-c1c(-c2ccc(OCC(=O)NN)cc2O)n[nH]c1C(F)(F)F	0.0%	13µM*	-11.9%	0.1%	1.0%	9.2µM*
O=C(Nc1ccccc1)C1=C[C@H](C2CCCCC2)C[C@H](OCc2ccc(CO)cc2)O1	3.8%	u	-22.5%	5.3%	-5.8%	u
COc1ccc(CC2SC(N)=NC2=O)cc1 (stereo not given)	x	3.1%	3.9%	-4.2%	-1.5%	21.8%
C=CCn1c(C)cc(C(=O)Cn2nc(C(=O)O)c3ccccc3c2=O)c1C	1.2%	u	-25.1%	-4.0%	-4.6%	u
COc1ccc2c(c1)[C@H]1[C@H](CO2)[C@H](c2ccccc2)[C@]2(C)C(=O)Nc3ccc(C)cc3C(=O)N12	5.2%	u	9.6%	-5.0%	-5.1%	u
O=C(C1CCCCC1)N(Cc1cccnc1)c1nc2c(F)cccc2s1	0.0%	20.6µM*	9.3%	x	-20.1%	20.6µM*
Cc1noc(C)c1C(=O)Nc1nccs1	2.6%	5.7%	15.7%	-17.3%	-13.2%	-3.5%
Cc1ccc(C)c(Cn2nnc(C(=O)NCc3ccccc3)c2N)c1	1.2%	u	-3.8%	x	1.3%	-15.9%
COc1ccc(NC(=O)c2ccc(-c3ccc(-c4noc(C)n4)cc3C)cc2)cc1OCCN(C)C	21.3%	2.59µM*	22.3%	x	0.0%	5.17µM*
Cc1cc(CN(C)Cc2cn(C)nc2-c2ccc(Oc3ccccc3)cc2)on1	1.2%	16.4µM*	6.3%	-6.8%	-0.4%	u
CCOC(=O)C1(C(N)=O)OC1(c1ccc(Cl)cc1)c1ccccc1Cl (stereo not given)	x	-16.3%	-1.2%	-4.8%	x	3.4%
